We go through 34 compounds from PubChem BioAssay (NCATS).

Inconclusive results are not listed. Entries that show only a call come without a potency. Active and inactive are the calls of the source. Calls come from the whole dose curve; as a rule, active = well fitted inhibition curve with a large enough effect; inconclusive = small, poorly fitted or top-dose-only effect; inactive = flat fitted curve, though single readings scatter.
Potency is the fitted concentration of half-maximal effect.

The subject of the first experiment is CP203. Kind of experiment: qHTS profiling for inhibitors of Plasmodium falciparum proliferation (AID 504749). Note: nearly all actives have a fitted effect of over 60% in size. The settings on record: P. falciparum in erythrocytes, SYBR Green DNA, 72 h; series mostly up to 28.7 µM. The method, boiled down: (§1)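 P. falciparum-infected erythrocytes (0.3% parasitemia, 2.5% hematocrit) incubated with compound 72 h at 37 C, 5% CO2. Parasite DNA detected by SYBR Green after lysis, overnight at room temperature; normalised to 0.29 uM artemisinin and DMSO.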
Background: In qHTS, concentration-response curves come from the screen itself.
Take `Cc1cc(C(C)(C)C)cc(C)c1CC1=NCCN1`: the Potency entry is “inactive”.
Still for that read-out and setting: with `OCCN1CCN(CCCN2c3ccccc3Sc3ccc(C(F)(F)F)cc32)CC1` the figure was 13.5 µM (active).
The same measure, in the same setting: with `O=c1c(-c2ccc(O)cc2)coc2cc(O)cc(O)c12` the entry was “inactive”; with `CC[N+](CC)(CC)CCOc1cccc(OCC[N+](CC)(CC)CC)c1OCC[N+](CC)(CC)CC`, “inactive”.
Same read-out and setting: to `CC(C)NCC(O)c1ccc(O)c(O)c1` (stereo not drawn) belongs “inactive”; to `CN(Cc1cnc2nc(N)nc(N)c2n1)c1ccc(C(=O)N[C@@H](CCC(=O)O)C(=O)O)cc1`, “inactive”.
For the compound `Cc1ccc(C(=O)Nc2ccc(S(=O)(=O)O)c3cc(S(=O)(=O)O)cc(S(=O)(=O)O)c23)cc1NC(=O)c1cccc(NC(=O)Nc2cccc(C(=O)Nc3cc(C(=O)Nc4ccc(S(=O)(=O)O)c5cc(S(=O)(=O)O)cc(S(=O)(=O)O)c45)ccc3C)c2)c1`, the Potency entry was “inactive”.
On the same count and under the same terms, to `CC[C@@]1(O)C(=O)OCc2c1cc1n(c2=O)Cc2cc3c(CN(C)C)c(O)ccc3nc2-1` belongs 6.75 µM (active); to `O=C(c1ccc(OCCN2CCCCC2)cc1)c1c(-c2ccc(O)cc2)sc2cc(O)ccc12`, 16.9 µM (active).
With `CC(C)NCC(O)COc1ccc(CCOCC2CC2)cc1` (stereo not drawn), the Potency entry is “inactive”.
Still for that read-out and setting: to `COC(=O)Nc1nc2ccc(C(=O)c3cccs3)cc2[nH]1` belongs “inactive”; to `O=C(Nc1ccc([N+](=O)[O-])cc1Cl)c1cc(Cl)ccc1O`, 0.478 µM (active); to `CN1CCC(=C2c3ccccc3CC(=O)c3sccc32)CC1`, 8.49 µM (active).
Still for that read-out and setting: with `CC12CC3CC(C)(C1)CC(N)(C3)C2` the entry was “inactive”; with `O=C(c1ccc(F)cc1)C1CCN(CCn2c(=O)[nH]c3ccccc3c2=O)CC1`, “inactive”; with `Cc1cnc(C(=O)NCCc2ccc(S(=O)(=O)NC(=O)NC3CCCCC3)cc2)cn1`, “inactive”.
Same read-out and setting: to `Clc1ccc2c(c1)C(N1CCNCC1)=Nc1ccccc1O2` belongs “inactive”; to `CCOC(=O)Nc1ccc(NCc2ccc(F)cc2)nc1N`, “inactive”; to `C[C@](N)(Cc1ccc(O)c(O)c1)C(=O)O`, “inactive”.
On to `NCCc1cnc[nH]1`, for which the Potency entry is “inactive”.
Still for that read-out and setting: to `CCC1(c2ccccc2)C(=O)NCNC1=O` belongs “inactive”; to `CC#C[C@]1(O)CC[C@H]2[C@@H]3CCC4=CC(=O)CCC4=C3[C@@H](c3ccc(N(C)C)cc3)C[C@@]21C`, 19 µM (active).
Still for that read-out and setting: to `CCCCc1oc2ccccc2c1C(=O)c1cc(I)c(OCCN(CC)CC)c(I)c1` belongs 15.1 µM (active).

The test system of a further experiment is CP211. The experiment is described as above. To be noted: P. falciparum in erythrocytes, SYBR Green DNA, 72 h; series mostly up to 28.7 µM. Summed up: as §1
Turning to `Cc1cc(C(C)(C)C)cc(C)c1CC1=NCCN1`, the Potency entry is “inactive”.
The same measure, in the same setting: with `OCCN1CCN(CCCN2c3ccccc3Sc3ccc(C(F)(F)F)cc32)CC1` the figure was 7.57 µM (active); with `O=c1c(-c2ccc(O)cc2)coc2cc(O)cc(O)c12`, “inactive”.
Same read-out and setting: to `CC[N+](CC)(CC)CCOc1cccc(OCC[N+](CC)(CC)CC)c1OCC[N+](CC)(CC)CC` belongs “inactive”.
The same measure, in the same setting: with `CC(C)NCC(O)c1ccc(O)c(O)c1` (stereo not drawn) the entry was “inactive”.
Regarding `CN(Cc1cnc2nc(N)nc(N)c2n1)c1ccc(C(=O)N[C@@H](CCC(=O)O)C(=O)O)cc1`, the Potency entry is “inactive”.
Turning to `Cc1ccc(C(=O)Nc2ccc(S(=O)(=O)O)c3cc(S(=O)(=O)O)cc(S(=O)(=O)O)c23)cc1NC(=O)c1cccc(NC(=O)Nc2cccc(C(=O)Nc3cc(C(=O)Nc4ccc(S(=O)(=O)O)c5cc(S(=O)(=O)O)cc(S(=O)(=O)O)c45)ccc3C)c2)c1`, the Potency result was “inactive”.
The same measure, in the same setting: to `CN(C)CCCN1c2ccccc2CCc2ccc(Cl)cc21` belongs “inactive”; to `CC[C@@]1(O)C(=O)OCc2c1cc1n(c2=O)Cc2cc3c(CN(C)C)c(O)ccc3nc2-1`, 6.01 µM (active); to `CC(C)NCC(O)COc1ccc(CCOCC2CC2)cc1` (stereo not drawn), “inactive”.
Same read-out and setting: with `COC(=O)Nc1nc2ccc(C(=O)c3cccs3)cc2[nH]1` the entry was “inactive”; with `Clc1ccc2nsnc2c1NC1=NCCN1`, “inactive”; with `CC12CC3CC(C)(C1)CC(N)(C3)C2`, “inactive”.
Same read-out and setting: with `O=C(c1ccc(F)cc1)C1CCN(CCn2c(=O)[nH]c3ccccc3c2=O)CC1` the entry was “inactive”.
In the case of `Cc1cnc(C(=O)NCCc2ccc(S(=O)(=O)NC(=O)NC3CCCCC3)cc2)cn1`, the Potency entry was “inactive”.
On the same count and under the same terms, to `Clc1ccc2c(c1)C(N1CCNCC1)=Nc1ccccc1O2` belongs “inactive”.
Turning to `C[C@](N)(Cc1ccc(O)c(O)c1)C(=O)O`, the Potency entry was “inactive”.
The same measure, in the same setting: with `NCCc1cnc[nH]1` the entry was “inactive”; with `CN(C)CCC=C1c2ccccc2C=Cc2ccccc21`, “inactive”; with `CCC1(c2ccccc2)C(=O)NCNC1=O`, “inactive”.
For the compound `CC#C[C@]1(O)CC[C@H]2[C@@H]3CCC4=CC(=O)CCC4=C3[C@@H](c3ccc(N(C)C)cc3)C[C@@]21C`, the Potency was 13.5 µM (active).
Consider `COc1ccccc1OCCNCC(O)COc1cccc2[nH]c3ccccc3c12` (stereo not drawn), for which the Potency entry is “inactive”.
Still for that read-out and setting: to `CC(COc1ccccc1)N(CCCl)Cc1ccccc1` (stereo not drawn) belongs “inactive”; to `O=C1c2c(O)ccc(O)c2C(=O)c2c(NCCNCCO)ccc(NCCNCCO)c21`, 6.42 µM (active).

The test system of another experiment is CP215. The experiment is described as above. The settings on record: P. falciparum in erythrocytes, SYBR Green DNA, 72 h; series mostly up to 28.7 µM. The method, boiled down:
as §1
`Cc1cc(C(C)(C)C)cc(C)c1CC1=NCCN1`: the Potency result is “inactive”.
Consider `OCCN1CCN(CCCN2c3ccccc3Sc3ccc(C(F)(F)F)cc32)CC1`, for which the Potency was 13.5 µM (active).
On the same count and under the same terms, with `O=c1c(-c2ccc(O)cc2)coc2cc(O)cc(O)c12` the entry was “inactive”; with `CC[N+](CC)(CC)CCOc1cccc(OCC[N+](CC)(CC)CC)c1OCC[N+](CC)(CC)CC`, “inactive”.
On the same count and under the same terms, with `CC(C)NCC(O)c1ccc(O)c(O)c1` (stereo not drawn) the entry was “inactive”; with `CN(Cc1cnc2nc(N)nc(N)c2n1)c1ccc(C(=O)N[C@@H](CCC(=O)O)C(=O)O)cc1`, “inactive”.
The same measure, in the same setting: to `Cc1ccc(C(=O)Nc2ccc(S(=O)(=O)O)c3cc(S(=O)(=O)O)cc(S(=O)(=O)O)c23)cc1NC(=O)c1cccc(NC(=O)Nc2cccc(C(=O)Nc3cc(C(=O)Nc4ccc(S(=O)(=O)O)c5cc(S(=O)(=O)O)cc(S(=O)(=O)O)c45)ccc3C)c2)c1` belongs “inactive”; to `Cc1ccc(-c2cc(C(F)(F)F)nn2-c2ccc(S(N)(=O)=O)cc2)cc1`, 13.5 µM (active).
Consider `CC[C@@]1(O)C(=O)OCc2c1cc1n(c2=O)Cc2cc3c(CN(C)C)c(O)ccc3nc2-1`, for which the Potency was 6.01 µM (active).
The same measure, in the same setting: with `O=C(c1ccc(OCCN2CCCCC2)cc1)c1c(-c2ccc(O)cc2)sc2cc(O)ccc12` the figure was 19 µM (active); with `CC(C)NCC(O)COc1ccc(CCOCC2CC2)cc1` (stereo not drawn), “inactive”.
Same read-out and setting: to `COC(=O)Nc1nc2ccc(C(=O)c3cccs3)cc2[nH]1` belongs “inactive”.
Still for that read-out and setting: with `Clc1ccc2nsnc2c1NC1=NCCN1` the entry was “inactive”; with `O=C(Nc1ccc([N+](=O)[O-])cc1Cl)c1cc(Cl)ccc1O`, 0.536 µM (active).
In the case of `CC12CC3CC(C)(C1)CC(N)(C3)C2`, the Potency entry is “inactive”.
As to `O=c1c(O)c(-c2ccc(O)c(O)c2)oc2cc(O)cc(O)c12`, the Potency is 13.5 µM (active).
Same read-out and setting: with `Cc1cnc(C(=O)NCCc2ccc(S(=O)(=O)NC(=O)NC3CCCCC3)cc2)cn1` the entry was “inactive”.
Still for that read-out and setting: with `O=c1[nH]cc(F)c(=O)[nH]1` the entry was “inactive”; with `C[C@](N)(Cc1ccc(O)c(O)c1)C(=O)O`, “inactive”.
For the compound `NCCc1cnc[nH]1`, the Potency result was “inactive”.
The same measure, in the same setting: with `CN(C)CCOC(c1ccccc1)c1ccccc1` the entry was “inactive”.
On the same count and under the same terms, to `CNCCCC12CCC(c3ccccc31)c1ccccc12` belongs “inactive”; to `CCC1(c2ccccc2)C(=O)NCNC1=O`, “inactive”.
The same measure, in the same setting: with `CC#C[C@]1(O)CC[C@H]2[C@@H]3CCC4=CC(=O)CCC4=C3[C@@H](c3ccc(N(C)C)cc3)C[C@@]21C` the figure was 12 µM (active); with `CCCCc1oc2ccccc2c1C(=O)c1cc(I)c(OCCN(CC)CC)c(I)c1`, 15.1 µM (active); with `O=C1c2c(O)ccc(O)c2C(=O)c2c(NCCNCCO)ccc(NCCNCCO)c21`, 6.42 µM (active).
